LDHA block: inhibitors of human lactate dehydrogenase A | P00338 | purified LDHA, NADH/diaphorase-resazurin fluorescence; active compounds read low | activity change, % (values are at about 110 or 230 µM) | 0.15% of 480,000 active | AID 1347041; in the data active = activity change below about -30%; inconclusive = mostly about -25% to -30%;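 also: plate controls were DMSO wells for no effect and wells without enzyme for full effect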
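LDH5 2 nM; NADH 0.06 mM, pyruvate 0.2 mM; 200 mM Tris pH 7.4, EDTA, Tween-20; 5 min RT. Detection: diaphorase 0.133 mg/mL + resazurin 37 µM, fluorescence ex540/em590 at 0 and 20 min; normalized to enzyme-free and DMSO wells.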
TSHR antagonist: blocks TSH signaling through the human TSH receptor; AID 504810; activity change, negative = inhibition, % at 11.5 µM; TSHR-expressing cells, TSH-stimulated cAMP HTRF, 2 h; active compounds read low; 0.2% of 330,000 active;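 active = activity change below a set negative limit, meaning inhibition stronger than a set level, cut at about -70% in these data; inconclusive = activity change between two set negative limits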; also: % is scaled to controls: 0 for no effect and ±100 for the full control effect
Target sequence (P16473 whole entry, looked up): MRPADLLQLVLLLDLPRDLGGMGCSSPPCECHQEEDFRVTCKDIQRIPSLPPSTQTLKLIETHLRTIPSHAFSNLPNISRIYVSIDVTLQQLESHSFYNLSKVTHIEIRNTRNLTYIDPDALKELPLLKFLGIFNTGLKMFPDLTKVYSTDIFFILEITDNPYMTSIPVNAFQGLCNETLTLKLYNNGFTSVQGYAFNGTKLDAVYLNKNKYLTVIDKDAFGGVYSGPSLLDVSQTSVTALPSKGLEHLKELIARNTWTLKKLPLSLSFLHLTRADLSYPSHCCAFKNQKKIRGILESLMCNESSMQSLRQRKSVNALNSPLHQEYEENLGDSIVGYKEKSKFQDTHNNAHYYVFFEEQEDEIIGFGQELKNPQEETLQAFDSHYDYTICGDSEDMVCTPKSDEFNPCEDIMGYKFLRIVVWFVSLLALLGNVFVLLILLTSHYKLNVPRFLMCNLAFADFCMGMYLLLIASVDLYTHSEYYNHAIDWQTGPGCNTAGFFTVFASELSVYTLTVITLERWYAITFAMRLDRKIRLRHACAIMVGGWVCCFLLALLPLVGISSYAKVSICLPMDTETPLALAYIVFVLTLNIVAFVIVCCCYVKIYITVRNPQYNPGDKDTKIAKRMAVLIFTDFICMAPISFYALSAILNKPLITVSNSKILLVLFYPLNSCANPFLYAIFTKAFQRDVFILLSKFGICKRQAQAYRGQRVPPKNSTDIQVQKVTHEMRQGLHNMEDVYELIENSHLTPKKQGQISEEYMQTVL
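Competitive HTRF cAMP read-out (cryptate anti-cAMP antibody, cAMP-d2; 30 min, room temperature) in freshly harvested TSHR cells. Compounds added before TSH at EC80 (4nM final), followed by 2 hours' incubation at 37 deg C.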
GRP78 ERSR act: ER stress response induction in glioma; U87-MG GRP78 promoter luciferase reporter, 16 h; Potency, µM, for inactives: top-dose activation, most hits filed as activators; AID 602332; 0.02% of 420,000 active; also: potency is read from the fitted curve at half-maximal effect; series mostly up to about 76 µM; % of control where 0% means no effect; nearly all actives have a fitted effect of over 35% in size
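Stably transfected U87-MG human glioma cells carrying a GRP78-based luminescent sensor were seeded at 1000 cells/well, pin-dosed with compounds and incubated 16 h. Luciferase reagent was then added, and end-point luminescence was read after 10 min at room temperature.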
RGS4 inhibitor: human RGS4 inhibition | 0.039% of 390,000 active | Transcreener GDP fluorescence polarization, RGS4-accelerated GTP hydrolysis | P49798 | Potency, µM (top dose mostly 114 µM), for the others: at the top dose activity change, negative = inhibition, usual class: inhibitors; also: potency is read from the fitted curve at half-maximal effect; % is scaled to controls: 0 for no effect and ±100 for the full control effect; nearly all actives have a fitted effect of over 75% in size
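MLSMR compounds (23 nl, pin-transferred) preincubated 10 min at room temperature with a 500nM (2x) first reagent, then RGS4 at 900nM (2x) plus Transcreener GDP mix added; fluorescence polarization (620/688 nm) read before and after 90 min at 30 °C.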
Akt phos inh: Akt phosphorylation inhibition; Neuro2A IGF-stimulated pAkt S473 HTRF, 20 min; active compounds read low; activity change, % for hits at 50 µM; 0.32% of 360,000 active; in the data active = activity change below about -80%; inconclusive = mostly about -51% to -80%; also: % is scaled to controls: 0 for no effect and ±100 for the full control effect
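Neuro2A cells (4,500/well, DMEM with 0.5% FBS) were treated with compound at a single 50 µM final concentration, stimulated with 6 nM IGF for 20 min at 37 °C, and lysed. Phospho-Akt Ser473 was read by HTRF as 665/615 ratio ×10^4.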
TCR act: T cell receptor activation | primary human leukocytes, anti-CD3, IL-2 HTRF, 48 h | Potency, µM (highest dose often 9.22 µM), inactives show top-dose activation of IL-2 secretion, most hits filed as activators | 330,000 tested, under 10 active | AID 504894; also: % of control where 0% means no effect
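Primary human leukocytes receive a-CD3 beads and test compound and are incubated 48 hr. Secreted IL-2 is then assayed by HTRF, measuring 665nm acceptor emission after 320nm excitation of the europium donor.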
Active calls of the source: *; i = inactive; ? = inconclusive; · = not tested or not shown; [ ] = dose if it differs, or a comment. Only some compounds are listed: those with a hit (about 0.55% of all), similar ones and a draw of the others. Unless noted, calls follow the shape of the dose curve; as a rule, active = well fitted curve in the direction sought with a large enough effect; inconclusive = small, poorly fitted or top-dose-only effect, or another doubt; inactive = no such curve, though single readings can be large; an effect the other way counts as inactive or inconclusive.

SMILES | LDHA block | TSHR antagonist | GRP78 ERSR act | RGS4 inhibitor | Akt phos inh | TCR act
CCc1ccc(NS(=O)(=O)c2ccc(C)c(C(=O)N3CCOCC3)c2)cc1 | -44* | 1 | -2% | -52% | i | -8%
CCCCCc1nc(-c2nonc2N)no1 | -4 | -6 | -1% | 17% | -120%* | -2%
COc1ccc(C2C3=C(CC(C)(C)CC3=O)Nc3c2c(=O)[nH]c(=O)n3Cc2ccccc2)cc1 (stereo not given) | 2 | -31 | 2% | 2% | -102%* | 4%
CCC(=O)Nc1ccc(NC(=O)c2oc3ccccc3c2C)cc1 | -9 | 14 | -9% | -1% | i | -3%
COc1ccc(OC)c(CNC(=O)c2ncoc2-c2cccc(Cl)c2)c1 | 0 | · | · | · | · | ·
CC(C)c1nc2sc3c(NCc4ccco4)ncnc3c2c2c1COC(C)(C)C2 | 4 | 2 | -4% | -11% | -104%* | 5%
COCCN(CCOC)S(=O)(=O)c1ccc(C(=O)NC2CCN(Cc3ccccc3)CC2)cc1 | -1 | -13 | 0% | 16% | -113%* | -2%
O=C(NCc1ccccn1)c1ccc(CS(=O)(=O)Cc2ccc(Cl)cc2)o1 | 0 | 6 | -4% | 0% | -126%* | -5%
CCOC(=O)c1sc(NC(=O)CSc2n[nH]c(-c3ccncc3)n2)c(C#N)c1C | -5 | -75* | -11% | -12% | i | 5%
Cc1ccc2c(CN(C)CCOc3ccc(F)cc3)cc(=O)oc2c1 | -33* | · | · | · | · | ·
Cc1ccc(/C=N/Nc2cc(C)c3ccccc3n2)s1 | -6 | · | · | · | · | ·
Cc1cc(C#N)c2ccccc2n1 | -4 | 26 | 1% | -12% | -109%* | -2%
C=CCN1C(=O)C(O)(CC(=O)c2ccccc2)c2ccccc21 (stereo not given) | -2 | 4 | -3% | -15% | -109%* | -2%
Cc1cc(C)c2c(N)c(C(=O)Nc3ncc(C)s3)sc2n1 | 2 | -2 | -17% | 5%[11.4 µM] | -94%* | -1%[46.1 µM]
N#Cc1ccccc1OCC(=O)NC(N)=O | -8 | 4 | -4% | -13%[11.4 µM] | -111%* | -1%
CCOC(=O)C1=C(N)Oc2c(oc(CO)cc2=O)C1c1ccc(Cl)cc1 (stereo not given) | 7 | 8 | 0% | -31% | i | 1%
CC(C)S(=O)(=O)C1=NSC2=NC(=O)/C(=C\c3ccc(-c4ccccc4)o3)C(=N)N21 | -12 | -86* | -1% | -6% | i | 2%[46.1 µM]
COc1ccc(-c2ocnc2C(=O)Nc2cc(F)ccc2F)cc1OC | -1 | · | · | · | · | ·
CC(C)Oc1ccc(-c2cc(C(=O)O)c3ccccc3n2)cc1 | 3 | · | · | · | · | ·
Cc1cc(=O)oc2cc(OCc3ccccc3)ccc12 | -3 | -6 | -1% | -1% | i | ·
Cc1cc(SCC(=O)Nc2ccc(F)c(F)c2F)nc2ccccc12 | -34* | · | · | · | · | ·
CCCC(C)NC(=O)CCc1ccc(-c2ccc(OC)cc2)o1 (stereo not given) | -1 | · | · | · | · | ·
CCOc1ccc(C2C(C#N)=C(N)SC(N)=C2C#N)c(OCC)c1 | 23 | -2 | -5% | ? | -85%* | -6%
Oc1cccc(/C=C/c2nc3ccccc3s2)c1 | 10 | · | · | · | · | ·
Cc1c(C(=O)NNC(=O)Nc2ccc([N+](=O)[O-])cc2)oc2ccccc12 | -44* | 37 | -7% | 12% | i | -2%
SMILES | LDHA block | TSHR antagonist | GRP78 ERSR act | RGS4 inhibitor | Akt phos inh | TCR act
O=C(/C=C/c1ccccc1)CC(O)(c1ccccc1)C(F)(F)F (stereo not given) | -6 | -12 | ? | ? | i | -14%
COCCN(C(=O)C1CCN(C(=O)c2ccccc2C)CC1)c1c(N)n(CC(C)C)c(=O)[nH]c1=O | -47* | 0 | 1% | -29% | i | -5%
O=C(Nc1ccc(Oc2ccc(Cl)cc2)c(Cl)c1)c1cc(I)cc(I)c1O | -6 | -94* | 0% | -23% | i | -1%
O=C(/C(=C/c1ccsc1)C(=O)C(F)(F)F)c1ccccc1 | 8 | · | · | · | · | ·
CCSc1ncc(Cl)c(C(=O)Nc2ccc(S(=O)(=O)N3CCCCC3CC)cc2)n1 (stereo not given) | -2 | · | -2% | -19% | · | ·
CC1CC(=O)c2cnc(Nc3cccc(C(F)(F)F)c3)nc2C1 (stereo not given) | -9 | 1 | -1% | -15% | -104%* | -3%
COc1ccc(Br)cc1/C=C(\C#N)C(=O)NC(C)c1ccccc1 (stereo not given) | 9 | · | · | · | · | ·
COc1cc(C2CC(=O)Oc3c2c(=O)[nH]c2ccccc32)cc(OC)c1OC (stereo not given) | -11 | · | -3% | -4% | · | ·
CCOc1ccc(C2C(C#N)=C(N)Oc3n[nH]c(-c4ccc(F)cc4)c32)cc1OCC (stereo not given) | -13 | · | · | · | · | ·
Cc1ccc(-c2cc(C(=O)OCC(=O)NCC(C)C)c3ccccc3n2)o1 | 2 | · | · | · | · | ·
Cc1ccc(C=Nc2ccc(Nc3ccccc3)cc2)s1 | -17 | · | · | · | · | ·
O=C(C1CCN(Cc2cccs2)CC1)N1CCN(Cc2ccc3c(c2)OCO3)CC1 | -33* | 12 | -4% | -3% | i | 2%
O=c1[nH]cccc1NS(=O)(=O)c1ccccc1Cl | 60 | · | · | · | · | ·
C#CCOC(=O)Nc1cccn(Cc2c(Cl)cccc2Cl)c1=O | -1 | 6 | 0% | 32% | -120%* | -4%
COc1cc(C)nc(OCCNC(=O)COc2ccc(Cl)cc2C)n1 | -1 | 2 | 5% | -12% | -109%* | 4%
CCCCCCCCCC(=O)O | -6 | -7 | -3% | 10% | i | 1%
O=C(OCC(=O)N1CCNC1=O)c1cc2c(F)cccc2s1 | 3 | · | · | · | · | ·
COCC(=O)N1CCN(c2oc(-c3ccc(C)cc3)nc2S(=O)(=O)c2ccc(F)cc2)CC1 | -36* | · | · | · | · | ·
Cc1ccc2[nH]cc(C(C(=O)O)N3CCN(C(c4ccccc4)c4ccccc4)CC3)c2c1 (stereo not given) | 0 | · | · | · | · | ·
O=C(CSc1n[nH]c(-c2cc(Br)ccc2O)n1)N1CCCC1 | 13 | · | · | · | · | ·
O=C1C(Cl)=C(Nc2ccc3cn[nH]c3c2)C(=O)c2ccccc21 | 53 | -90* | -17% | ? | i | 5%
CS(=O)(=O)C1=NSC2=NC(=O)/C(=C\c3ccc(-c4ccccc4)o3)C(=N)N21 | · | -31 | · | · | · | 2%[46.1 µM]
CC(C)N(CCC(=O)c1ccc2ccccc2c1)Cc1ccccc1 | -8 | ? | -15% | 0.67µM* | · | 3%
CCn1cc([N+](=O)[O-])c(C(=O)Nc2nc(-c3ccc(C)cc3)c(C)s2)n1 | -8 | -3 | -8% | -16% | i | -3%

Screening data: PubChem BioAssay, National Center for Advancing Translational Sciences (NCATS)
